Measurements as given in the supplement of paper PMC12024529.

Each compound was assayed on HEK293 WT BDD-FVIII-Gluc (assay: secreted FVIII-Gluc luciferase Z-score vs DMSO control; higher = more FVIII-Gluc secretion). Conditions: 5 µM.
Description: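 Natural plant-compound library (480 compounds, ST catalogue IDs) screened on HEK293 cells stably expressing WT BDD-FVIII-Gaussia luciferase fusion at 5 µM. Secreted Gluc activity in the medium is given as a Z-score relative to DMSO controls.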

SMILES | secreted FVIII-Gluc luciferase Z-score
Nc1nc2c(ncn2[C@@H]2O[C@H](CO)[C@@H](O)[C@H]2O)c(=O)[nH]1 | 1.04
O=C1C[C@@H]2[C@@H](CO)[C@H](O)C[C@@H]2O1 | 0.258
CC(C)c1ccc2c(c1)CCC1C(C)(CN)CCC[C@]21C (some centres undefined) | 0.04
O=c1oc2c(O)c(O)cc3c(=O)oc4c(O)c(O)cc1c4c23 | 0.53
CCC(C)C(=O)O[C@H]1C[C@@H](C)C=C2C=C[C@H](C)[C@H](CC[C@@H]3C[C@@H](O)CC(=O)O3)[C@H]21 (some centres undefined) | -0.369
Cc1ccc(C(=O)[C@@H]2[C@H]3C4COC(O4)C(=O)[C@@H]3[C@H]3C=Cc4ccccc4N32)cc1 (some centres undefined) | -0.368
COc1cc([C@@H]2Oc3cc(C4Oc5cc(O)cc(O)c5C(=O)[C@H]4O)ccc3O[C@H]2CO)ccc1O (some centres undefined) | 0.0424
Nc1ccn([C@@H]2O[C@H](CO)[C@@H](OP(=O)(O)O)[C@H]2O)c(=O)n1 | -0.278
O=C(O)CCCCC1CCSS1 (centres undefined) | -0.0345
CC(C)=CCc1c(O)cc(O)c2c1O[C@H](c1ccccc1)CC2=O | -0.692
O=c1cnn(C2OC(CO)C(O)C2O)c(=O)[nH]1 (centres undefined) | -2.33
NC(Cn1ccc(=O)c(O)c1)C(=O)O (centres undefined) | 0.208
CC/C=C\C[C@H]1C(=O)CC[C@@H]1CC(=O)O | 0.253
COc1ccc(-c2coc3cc(O)cc(O)c3c2=O)cc1 | 0.185
CNC[C@H](O)c1ccc(O)c(O)c1 | 0.948
COc1cc2c3cc1Oc1c(OC)c(OC)cc4c1[C@@H](Cc1ccc(O)c(c1)Oc1ccc(cc1)C[C@@H]3N(C)CC2)N(C)CC4 | 0.165
COc1ccc(-c2cc(=O)c3c(O)cc(O)cc3o2)cc1 | 0.381
COc1cc(O)c2c(=O)cc(-c3ccccc3)oc2c1 | 1.12
C/C=C(\C)C(=O)OC1CC2(C)OC2C(OC(C)=O)C2(C)CCC(O)(C(C)C)C12 (centres undefined) | -0.754
CC(=O)OC1CCC2(C)C(CCC3(C)C2C(=O)C=C2C4CC(C)(C(=O)OCCN5CCCCC5)CCC4(C)CCC23C)C1(C)C (centres undefined) | 0.64

SMILES | secreted FVIII-Gluc luciferase Z-score
Nc1ccn(C2OC(COP(=O)(O)O)C(O)C2O)c(=O)n1 (centres undefined) | 0.194
O=C(O)C1[C@H]2C[C@H]3c4[nH]c5ccccc5c4CCN3C[C@@H]2CC[C@@H]1O (some centres undefined) | 0.257
COc1ccc(C(=O)C2C3C4COC(O4)C(=O)C3C3C=Cc4ccccc4N32)c(OC)c1 (centres undefined) | -0.809
C=C[C@@](C)(O)CC[C@@H]1[C@@]2(C)CCCC(C)(C)[C@@H]2CC[C@@]1(C)O | 0.556
COc1c(C)c2c(c(O)c1C/C=C(\C)CCC(=O)O)C(=O)OC2 | -4.24
O=c1[nH]c(=O)c2ncn([C@@H]3O[C@H](CO)[C@@H](O)[C@H]3O)c2[nH]1 | 0.541
C=C1CCC(O)C/C1=C\C=C1/CCCC2(C)C1CCC2C(C)/C=C/C(C)C(C)C (centres undefined) | -0.228
C[C@H](CCC(=O)O)[C@H]1CC[C@H]2[C@@H]3[C@H](O)C[C@@H]4C[C@H](O)CC[C@]4(C)[C@H]3C[C@H](O)[C@]12C | -0.337
O=C(CCc1ccc(O)cc1)c1c(O)cc(O)cc1O | -0.769
COc1cc2cc(Oc3ccc4ccc(=O)oc4c3)c(=O)oc2cc1OC(C)=O | 0.744
CC1(C)CCC[C@@]2(C)C1CCC1(C)OC(=O)CC12 (some centres undefined) | 0.281
COC(=O)C1C2CC3c4[nH]c5cc(OC)ccc5c4CCN3CC2CC(OC(=O)c2cc(OC)c(OC)c(OC)c2)C1OC (centres undefined) | -0.436
O=c1c(O)c(-c2ccc(O)c(O)c2)oc2c(O[C@@H]3O[C@H](CO)[C@@H](O)[C@H](O)[C@H]3O)c(O)cc(O)c12 | 1.19
CC[C@]12CCCN3CCc4c(n(c5ccccc45)C(=O)C1)C32 (some centres undefined) | 0.363
c1coc(CNc2ncnc3nc[nH]c23)c1 | 0.193
C=C1C(=O)O[C@@H]2C3OC3(C)CC/C=C(\C)CC[C@@H]12 (some centres undefined) | -0.0355
COc1ccccc1CC(Cc1nc2ccccc2[nH]1)c1nc2ccccc2[nH]1 (centres undefined) | 0.163
O=C(/C=C/c1ccc(O)c(O)c1)OC(Cc1ccc(O)c(O)c1)C(=O)O (centres undefined) | 0.861
CCCCCCCCCCCC1=C(O)C(=O)C=C(O)C1=O | 0.529
